{"source": "PubChem BioAssay AID777", "about": "(Sanford-Burnham Center for Chemical Genomics, 2007)", "note": "In all, about 96,000 compounds went through this assay and about 19,000 (20%) were called active.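 The calls were made as follows: active = blocking of liver enzyme CYP2C9 beyond about 50% at 5 µM (limit read from the data); inactive = the rest.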 Not all results are given here."}
{"target": "Cytochrome P450 2C9 (Homo sapiens) (UniProt P11712)", "sequence (P11712 whole entry, looked up)": "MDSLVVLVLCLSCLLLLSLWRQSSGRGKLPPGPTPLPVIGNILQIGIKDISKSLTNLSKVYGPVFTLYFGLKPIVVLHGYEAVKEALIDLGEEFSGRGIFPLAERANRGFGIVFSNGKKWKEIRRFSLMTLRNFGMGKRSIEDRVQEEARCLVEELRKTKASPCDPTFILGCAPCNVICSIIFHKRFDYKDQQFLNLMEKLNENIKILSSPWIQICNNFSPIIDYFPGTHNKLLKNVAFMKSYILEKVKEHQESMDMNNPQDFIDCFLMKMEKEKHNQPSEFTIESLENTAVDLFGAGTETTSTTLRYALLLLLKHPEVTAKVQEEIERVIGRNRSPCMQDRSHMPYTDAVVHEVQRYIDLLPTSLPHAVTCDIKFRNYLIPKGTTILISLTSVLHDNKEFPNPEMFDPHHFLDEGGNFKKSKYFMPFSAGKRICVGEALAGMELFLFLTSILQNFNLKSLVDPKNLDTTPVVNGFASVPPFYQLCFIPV", "experiment": "blockers of cytochrome P450 2C9 activity – biochemical, luminescence, ADME assay, primary screen (AID 777)", "details": "CYP2C9 Supersomes, luciferin-H conversion, at 5 µM, active compounds read high"}
{"smiles": "COc1cc(OC)cc(C(=O)NCCSCc2ccco2)c1", "inhibition": "-1.5% (inactive)"}
{"smiles": "CCOC(=O)c1nnn(-c2nonc2-n2cccc2)c1CN1CCOCC1", "inhibition": "16.6% (inactive)"}
{"smiles": "c1ccc(C2CCC(N3CCC(N4CCCCC4)CC3)CC2)cc1", "note": "(stereo not drawn)", "inhibition": "11% (inactive)"}
{"smiles": "CCOC(=O)C1(S(=O)(=O)c2ccccc2)CCN(Cc2ccccc2)CC1", "inhibition": "8.3% (inactive)"}
{"smiles": "C[N+](C)(C)CCNC(=O)c1c(O)c2c([nH]c1=O)CCCC2", "inhibition": "6.6% (inactive)"}
{"smiles": "Cc1ccc(C2(C(F)(F)F)N=C3Sc4cc(C)cc(C)c4N3C(=O)N2)cc1", "note": "(stereo not drawn)", "inhibition": "65.5% (active)"}
{"smiles": "CC(C)C1C2=C(CC(C)(C)CC2=O)ON1c1ccccc1", "note": "(stereo not drawn)", "inhibition": "28.7% (inactive)"}
{"smiles": "COc1ccc(OC)c(S(=O)(=O)N(C)CC(=O)N2CCN(c3ccccc3)CC2)c1", "inhibition": "78.3% (active)"}
{"smiles": "Cn1c(SCC(=O)OC2CCCCC2)nnc1-c1ccc(S(=O)(=O)N2CCCC2)cc1", "inhibition": "7.9% (inactive)"}
{"smiles": "CCc1ccc(Nc2ncc3c(n2)CC(c2ccco2)CC3=O)cc1", "note": "(stereo not drawn)", "inhibition": "8.9% (inactive)"}
{"smiles": "COCCOCCn1cnc2ccccc21", "inhibition": "0% (inactive)"}
{"smiles": "O=S1(=O)CC(NCc2ccccc2)C(Nc2ccc(Cl)cc2)C1", "note": "(stereo not drawn)", "inhibition": "27.4% (inactive)"}
{"smiles": "N#Cc1c(C(F)(F)F)cc(-c2ccccc2)nc1SCC(=O)N1CCOCC1", "inhibition": "-15.6% (inactive)"}
{"smiles": "Cc1nn(C(=O)c2ccoc2C)c(N)c1-c1ccccc1", "inhibition": "26.4% (inactive)"}
{"smiles": "Cc1ccc(O)c(NC(=O)COc2cc(C)ccc2C)c1", "inhibition": "-59.4% (inactive)"}
{"smiles": "C/C(CC(O)(/C=N/O)c1ccccc1)=N\\O", "note": "(stereo not drawn)", "inhibition": "-33% (inactive)"}
{"smiles": "Cc1nc2ccc(NC(=O)N3CCC(c4ccccc4)C3)cc2nc1C", "note": "(stereo not drawn)", "inhibition": "51.4% (active)"}
{"smiles": "CCOC(=O)C1CCN(C(=O)Nc2ccc(Cl)cc2)CC1", "inhibition": "53.3% (active)"}
{"smiles": "N#C/C(=C/c1ccc(Cl)cc1)NC(=O)c1ccccc1", "inhibition": "40.8% (inactive)"}
{"smiles": "O=C(c1ccccc1)c1cc(-c2ccccn2)c(N2CCOCC2)s1", "inhibition": "25% (inactive)"}
{"smiles": "CC(C)(C)N1CC(c2nc3ccccc3n2Cc2ccc(F)cc2)CC1=O", "note": "(stereo not drawn)", "inhibition": "22.8% (inactive)"}
{"smiles": "O=S(=O)(c1cccc2nonc12)N1CCN(c2cccc(Cl)c2)CC1", "inhibition": "12.3% (inactive)"}
{"smiles": "O=C(CSc1nnc(-c2ccco2)n1Cc1ccccc1)NC(=O)NCc1ccco1", "inhibition": "29.5% (inactive)"}
{"smiles": "Cc1ccnc(NC(=O)c2ccc(NC(=O)c3ccco3)cc2)c1", "inhibition": "-0.6% (inactive)"}
{"smiles": "O=C(CNS(=O)(=O)c1cccc(C(F)(F)F)c1)Nc1ccccc1F", "inhibition": "-19.7% (inactive)"}
{"smiles": "CCC1CCCCN1CCNS(=O)(=O)c1ccc2c(c1)CCN2C(C)=O", "note": "(stereo not drawn)", "inhibition": "15.6% (inactive)"}
{"smiles": "Cc1cccc(NC(=O)c2sc3nc4c(c(-c5ccco5)c3c2N)CCC4)c1", "inhibition": "17.9% (inactive)"}
{"smiles": "Cc1cc(Cl)c(S(=O)(=O)NCC2CCCO2)cc1OCC(N)=O", "note": "(stereo not drawn)", "inhibition": "-10.7% (inactive)"}
{"smiles": "COCC(C)n1c(SCc2ccc(C(=O)OC)o2)nc2ccccc2c1=O", "note": "(stereo not drawn)", "inhibition": "52.9% (active)"}
{"smiles": "CC(C)Oc1ccc(C(=O)NC(C)(C)CO)cc1", "inhibition": "15% (inactive)"}
{"smiles": "C=CCn1c(COc2ccccc2)nnc1SCC(=O)NCC(=O)OCC", "inhibition": "-5.6% (inactive)"}
{"smiles": "COc1ccc(Cl)cc1C(=O)NCc1cn(C)nc1C", "inhibition": "1.3% (inactive)"}
{"smiles": "CCn1c(=O)cc(O)c2ccccc21", "inhibition": "-18.7% (inactive)"}
{"smiles": "O=C(NCc1cn2ccsc2n1)Nc1ccc(Cl)cc1", "inhibition": "13.6% (inactive)"}
{"smiles": "Cc1ccc(NC(=O)NCC(c2cccnc2)N2CCOCC2)cc1", "note": "(stereo not drawn)", "inhibition": "2.5% (inactive)"}
{"smiles": "CC(=O)NC1CC2CCCC(C1)N2CC(=O)Nc1ccccc1", "note": "(stereo not drawn)", "inhibition": "50.7% (active)"}
{"smiles": "CC1(C)NC(=O)N(CCCCSc2ccc(Cl)cc2)C1=O", "inhibition": "85.8% (active)"}
{"smiles": "COc1ccc(C(=O)Cn2nnc(-c3ccc(N4CCOCC4)cc3)n2)cc1OC", "inhibition": "-6% (inactive)"}
{"smiles": "CC(=O)Nn1cc2c(=O)n(C)c(=O)n(C)c2c1", "inhibition": "-1.4% (inactive)"}
{"smiles": "COCCNC(=O)C(c1ccc(C)o1)N(Cc1ccccc1)C(=O)Cn1nnc2ccccc21", "note": "(stereo not drawn)", "inhibition": "16.2% (inactive)"}
{"smiles": "CCCC1CC(C)(C(=O)Cn2[nH]c(=O)ccc2=O)OC1=O", "note": "(stereo not drawn)", "inhibition": "-20.1% (inactive)"}
{"smiles": "CCOc1[nH]n(-c2ccc(Cl)cc2)c(=O)c1C=Nc1ccc(O)cc1", "inhibition": "37% (inactive)"}
{"smiles": "COC(=O)c1ccc(OC(=O)c2nn(C)cc2Cl)c(OC)c1", "inhibition": "58.9% (active)"}
{"smiles": "COc1cccc(-c2cnc(OC(C)(C)C)nc2OC(C)(C)C)c1", "inhibition": "6.8% (inactive)"}
{"smiles": "Cn1nc(C(F)(F)F)c(C(=O)Nc2cccc(C(F)(F)F)c2)c1SCc1ccc(Cl)cc1", "inhibition": "97.5% (active)"}
{"smiles": "Cc1ccc2c(CSc3nncs3)cc(=O)oc2c1", "inhibition": "67% (active)"}
{"smiles": "CCOC(=O)Cn1c(=O)oc2cc(S(=O)(=O)N(C)Cc3ccco3)ccc21", "inhibition": "28.8% (inactive)"}
{"smiles": "CCOc1ccc(S(=O)(=O)N(CC(=O)O)c2ccccc2)cc1", "inhibition": "17.7% (inactive)"}
{"smiles": "Cc1cc(/C=C2/SC(=O)N(CC(=O)OC(C)C)C2=O)c(C)n1C", "inhibition": "5.9% (inactive)"}
{"smiles": "CCCC(=O)Nc1nc2ccc(NC(=O)c3cccnc3)cc2s1", "inhibition": "27.5% (inactive)"}
{"smiles": "CCN(CC)c1ccc(C(=O)OCC(=O)c2ccco2)cc1", "inhibition": "-26.4% (inactive)"}
{"smiles": "NC(=O)C1(N2CCCCC2)CCN(C2CC(=O)N(Cc3ccc(N4CCCC4=O)cc3)C2=O)CC1", "note": "(stereo not drawn)", "inhibition": "50.1% (active)"}
{"smiles": "O=C(/C(=N\\O)n1cncn1)c1ccc(Br)cc1Br", "inhibition": "34.9% (inactive)"}
{"smiles": "Brc1ccc(OCCn2ccnc2)cc1", "inhibition": "72.1% (active)"}
{"smiles": "O=C(CC1OC(=O)c2ccccc21)NC1CCCCC1", "note": "(stereo not drawn)", "inhibition": "-99.1% (inactive)"}
{"smiles": "O=C(C1CC1)N1CCN=C1SCc1ccc(Cl)cc1", "inhibition": "21.3% (inactive)"}
{"smiles": "O=C(Nc1c(Cl)cccc1Cl)C1CCC1", "inhibition": "0.8% (inactive)"}
{"smiles": "Cc1ccc(SCc2cc(=O)[nH]c(N3CCCCC3)n2)cc1", "inhibition": "14.9% (inactive)"}
{"smiles": "O=C(COc1ccc(Cl)cc1)N1CCN(c2cccc(C(F)(F)F)c2)CC1", "inhibition": "13.6% (inactive)"}
{"smiles": "CCc1nnc(NC(=O)CCC(=O)NCc2ccccc2OC)s1", "inhibition": "-14.5% (inactive)"}
{"smiles": "CSCc1cc(N(C)C)nc(SCc2ccc(Cl)cc2Cl)n1", "inhibition": "56.7% (active)"}
{"smiles": "Cc1ccc(C(=O)NNC(=O)c2cc3cc4ccccc4nc3s2)cc1", "inhibition": "6.6% (inactive)"}
{"smiles": "COc1cc(OC)cc(C(=O)Nc2ccc(-c3nc4ccccc4o3)c(O)c2)c1", "inhibition": "-18.6% (inactive)"}
{"smiles": "CCCCC(=O)Nc1nc(C)c(-c2csc(Nc3ccc(Cl)cc3)n2)s1", "inhibition": "57.3% (active)"}
{"smiles": "O=C(Oc1ccccc1)Oc1ccc2c(c1)oc(=O)c1ccccc12", "inhibition": "-55.2% (inactive)"}
{"smiles": "O=C(C1CCCO1)N(Cc1ccccc1)c1ccccc1", "note": "(stereo not drawn)", "inhibition": "-4% (inactive)"}
{"smiles": "COc1cc(Cl)c(C)cc1NC(=O)CSc1nnc(-c2cccnc2)n1Cc1ccco1", "inhibition": "72.4% (active)"}
{"smiles": "Cc1cc(C)c2nc(NC(=O)C3CCCO3)sc2c1", "note": "(stereo not drawn)", "inhibition": "28.3% (inactive)"}
{"smiles": "O=C(Nc1ccccc1N1CCCCC1)c1cccc(F)c1", "inhibition": "1.2% (inactive)"}
{"smiles": "CCOC(=O)CCCNC(=O)CN1C(=O)NC(CCc2ccccc2)C1=O", "note": "(stereo not drawn)", "inhibition": "-3.9% (inactive)"}
{"smiles": "CCN1C(=O)/C(=C\\N2CCN(c3cccc(Cl)c3)CC2)SC1=S", "inhibition": "4.9% (inactive)"}
{"smiles": "CC1OC2C(OC1C)N(S(C)(=O)=O)CCN2S(C)(=O)=O", "note": "(stereo not drawn)", "inhibition": "-6.8% (inactive)"}
{"smiles": "CC(NC(=O)c1ccco1)C(=O)Nc1nc(-c2ccccn2)cs1", "note": "(stereo not drawn)", "inhibition": "9.7% (inactive)"}
{"smiles": "COc1ccc(CCNS(=O)(=O)c2ccc(F)cc2)cc1OC", "inhibition": "76.6% (active)"}
{"smiles": "CC1CCCCC1NC(=O)CSc1nnc(N)s1", "note": "(stereo not drawn)", "inhibition": "-16.3% (inactive)"}
{"smiles": "Cc1cc(S(=O)(=O)NC2CCCCC2)ccc1OCC(=O)NCc1cccnc1", "inhibition": "81.1% (active)"}
{"smiles": "CC(=O)c1cccc(NC(=O)Nc2ccc(C)cc2)c1", "inhibition": "17.7% (inactive)"}
{"smiles": "CCCCOc1ccc(-c2ncc(C(=O)OCC)c(N)n2)cc1", "inhibition": "-19.4% (inactive)"}
{"smiles": "CCN1C(=O)/C(=C\\N2CCOCC2)SC1=S", "inhibition": "8.1% (inactive)"}
{"smiles": "CCSc1nnc(NC(=O)Cc2ccccc2OC)s1", "inhibition": "42.4% (inactive)"}
{"smiles": "CSCCC(NC(=O)COc1ccccc1)C(=O)OCC(=O)c1cc2ccccc2o1", "note": "(stereo not drawn)", "inhibition": "43.3% (inactive)"}
{"smiles": "CCN(CC)CCn1c(=S)[nH]c2ncccc2c1=O", "inhibition": "16.3% (inactive)"}
{"smiles": "O=C(Nc1cc(-c2nn(CC(=O)N3CCCCC3)c(=O)c3ccccc23)ccc1N1CCOCC1)c1ccc(Cl)cc1", "inhibition": "0.2% (inactive)"}
{"smiles": "COC(=O)c1sccc1NC(=O)c1csc2c1CCCC2", "inhibition": "13.7% (inactive)"}
{"smiles": "COc1c(O)cccc1-c1nnn(CCC(=O)OCC(=O)c2ccccc2)n1", "inhibition": "29% (inactive)"}
{"smiles": "CC(C)C[C@@H](N)c1nnc(SCC(=O)c2ccc(Cl)cc2)o1", "inhibition": "49.8% (inactive)"}
{"smiles": "CCOC(=O)c1[nH]c2ccc(OC)cc2c1NC(=O)N1CCOCC1", "inhibition": "-9.2% (inactive)"}
{"smiles": "Cc1c(C#N)c2ncn(CC#N)c(=O)c2n1-c1ccccc1", "inhibition": "-15.9% (inactive)"}
{"smiles": "COC(=O)c1ccc(OCC(=O)NC(C)(C)C)cc1", "inhibition": "14.1% (inactive)"}
{"smiles": "CC(N=Cc1nc(-c2ccccc2)oc1O)c1ccccc1", "note": "(stereo not drawn)", "inhibition": "66.7% (active)"}
{"smiles": "O=C(CSc1nnc(-c2cccnc2)n1Cc1ccco1)c1ccc(Cl)c(Cl)c1", "inhibition": "81.6% (active)"}
{"smiles": "COc1cc2cc(CN(CCN3CCCC3)C(=O)Nc3ccccc3Cl)c(=O)[nH]c2cc1OC", "inhibition": "15% (inactive)"}
{"smiles": "CCc1ccccc1N(CC(=O)N1CCN(c2ccccc2F)CC1)S(C)(=O)=O", "inhibition": "2.9% (inactive)"}
{"smiles": "O=C(c1ccco1)N1CCN=C1SCc1cccc(Cl)c1", "inhibition": "34.4% (inactive)"}
{"smiles": "Cc1ccc2oc(=O)c3cnn(CC(=O)N4CCCCCC4)c3c2c1", "inhibition": "4.4% (inactive)"}
{"smiles": "COC(=O)c1ccccc1NC(=O)Cn1nc(C(F)(F)F)c2c1CCC2", "inhibition": "17.4% (inactive)"}
{"smiles": "O=C(Nc1ccncc1)c1cc2ccccc2o1", "inhibition": "86% (active)"}
{"smiles": "COc1ccc(C)cc1-n1nnnc1SCC(=O)c1cc(C)n(Cc2ccco2)c1C", "inhibition": "27.2% (inactive)"}
